In the library only some 0.82% were active in any assay of this set; here they are far more common.
Rv3671c protease – inhibitors of M. tuberculosis serine protease Rv3671c | P9WHR9 | inhibition, % at 5.96 µM | 320,000 compounds, 0.048% hits; in the data active = inhibition above about 38%;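 note: extracellular domain of Rv3671c used as enzyme; 0% = enzyme with DMSO and 100% = no enzyme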
Target sequence (P9WHR9 whole entry, looked up, the tested form may be a part): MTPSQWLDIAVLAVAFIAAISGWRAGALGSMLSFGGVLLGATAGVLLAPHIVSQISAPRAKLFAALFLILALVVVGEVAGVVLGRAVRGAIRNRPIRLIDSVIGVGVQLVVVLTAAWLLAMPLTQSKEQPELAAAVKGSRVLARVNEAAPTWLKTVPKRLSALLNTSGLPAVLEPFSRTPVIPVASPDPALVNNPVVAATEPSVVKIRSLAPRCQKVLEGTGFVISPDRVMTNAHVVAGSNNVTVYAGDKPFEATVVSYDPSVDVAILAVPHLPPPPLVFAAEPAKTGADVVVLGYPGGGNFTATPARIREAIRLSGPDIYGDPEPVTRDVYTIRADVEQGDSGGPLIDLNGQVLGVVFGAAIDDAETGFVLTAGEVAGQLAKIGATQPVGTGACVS
RecA intein inh – inhibitors of M. tuberculosis RecA intein splicing; AID 2221; 290,000 compounds, 0.75% hits; cell-free RecA intein splicing, fluorescence; inhibition, % (concentration not given with the values); in the data active = inhibition above about 30%; inconclusive = no clear call, values can overlap the other calls;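 note: 0% = vehicle wells and 100% = reference inhibitor control wells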
Mtb UGM inh – blocks M. tuberculosis UGM enzyme; P9WIQ1; purified UGM, fluorescence polarization probe displacement; inhibition, % at 10 µM; 320,000 compounds, 0.06% hits; AID 504406; in the data active = inhibition above about 10%, passing the limit was not always enough; inconclusive = no clear call, values can overlap the other calls
Mtb BioA inh – blocks M. tuberculosis BioA enzyme activity | purified M. tuberculosis BioA enzyme, plate reader | inhibition, % at 9.99 µM | AID 602481 | 360,000 compounds, 0.096% hits; in the data active = inhibition above about 40%; inconclusive = no clear call, values can overlap the other calls
FadD28 FP inh – blocks FadD28 binding to the bisubstrate probe; fluorescence polarization; inhibition, % at 12.5 µM; 360,000 compounds, 0.22% hits; AID 588549; in the data active = inhibition above about 8.5%, passing the limit was not always enough; inconclusive = no clear call, values can overlap the other calls
Yp Topo-I inh – Y. pestis Topo-I inhibition via cleavage products; Y. pestis Topo-I cleavage product accumulation, plate reader; activity, % at 10 µM; 360,000 compounds, 0.064% hits; AID 504884; in the data active = activity above about 50%, passing the limit was not always enough; inconclusive = no clear call, values can overlap the other calls
GFP chromophore – counter-screen: blocks GFP chromophore formation | shares compounds with RecA intein inh | 2,100 compounds, 83% hits | cell-free GFP chromophore formation, fluorescence | EC50, µM; call rule not given here
Numbers without * were called inactive; u = inconclusive; x = not tested or not shown.

SMILES	Rv3671c protease	RecA intein inh	Mtb UGM inh	Mtb BioA inh	FadD28 FP inh	Yp Topo-I inh	GFP chromophore
COc1ccccc1NC(=O)N1C[C@@H]2[C@H](c3ccccc31)[C@@H](CO)N2C(C)=O	x	x	x	0	x	x	x
COc1ccc(C2C(O)C(c3c[nH]c4ccccc34)=NN2C(=O)CCl)cc1 (centres undefined)	29	87*	-1	2	-2	-2	2.3*
COc1cc(Br)c(C(=O)c2nccc3cc(OC)c(OC)cc23)cc1OC	-153	84*	-6	0	-4	5	0.75*
C[C@@H]1CN([C@H](C)CO)C(=O)c2cc(C3=CCCCC3)cnc2O[C@H]1CN(C)Cc1ccccn1	x	x	x	1	x	x	x
Cc1cccc(S(=O)(=O)N(C)C[C@@H]2OCc3cnnn3CCCC(=O)N([C@@H](C)CO)C[C@H]2C)c1	x	x	x	0	x	x	x
CC(=O)Nc1ccc(-c2cc(NC(C)=O)n(-c3ccccc3)n2)cc1	2	0	0	-1	-5	-6	x
COc1cc(C(=O)c2nccc3cc(OC)c(OC)cc23)c([N+](=O)[O-])cc1OC	-117	95*	0	x	0	11	0.39*
O=C(NCc1ccc2c(c1)OCO2)c1ccc(Cl)nc1	7	2	0	x	-5	-5	x
CC1(S(=O)(=O)O)CC(=O)c2ccccc2C1=O (centres undefined)	-7	93*	-2	-1	0	2	4.3*
CCCc1[nH]nc2c1C(CCC)C(C#N)=C(N)O2 (centres undefined)	-8	64*	4	4	-1	-4	35*
N#CC(C#N)C(c1ccsc1)c1c(-c2ccccc2)[nH][nH]c1=O (centres undefined)	-8	86*	1	1	1	1	7.6*
O=C(Nc1ccc2snnc2c1)N1CCCCC1	-2	-2	-1	x	0	5	x
CC(C)(C)c1ccc(S(=O)(=O)/N=C2\C=C(NS(=O)(=O)c3ccccc3)C(=O)c3ccccc32)cc1	-56	63*	0	1	-3	5	7.9*
O=C(N[C@@H]1C=C[C@H](CC(=O)N2CCCCC2)O[C@@H]1CO)c1cccc(F)c1	x	x	x	-2	x	x	x
CCSc1nnc(-c2ccc(C)cc2)c2ccccc12	0	10	0	0	-2	46	x
C[C@H]1CCCCO[C@H](CN(C)S(=O)(=O)c2cccs2)[C@@H](C)CN([C@@H](C)CO)C(=O)c2cc(NS(=O)(=O)c3cn(C)cn3)ccc2O1	x	x	x	-1	x	x	x
C[C@@H]1CN([C@H](C)CO)C(=O)c2cccc(NS(=O)(=O)c3ccccc3)c2O[C@@H]1CN(C)C(=O)Nc1cccc2ccccc12	x	x	x	-1	x	x	x
Cc1ccc(-c2cc(NC(=O)CCl)n(-c3ccccc3)n2)cc1	-4	73*	1	-1	1	-2	33*
CNC[C@H]1Oc2c(NC(=O)NC(C)C)cccc2C(=O)N([C@H](C)CO)C[C@@H]1C	x	x	x	-3	x	x	x
C[C@H]1CCCCO[C@H](CN(C)Cc2ccc(Cl)c(Cl)c2)[C@@H](C)CN([C@@H](C)CO)C(=O)c2cc(NS(C)(=O)=O)ccc2O1	x	x	x	2	x	x	x
O=c1cc(-c2ccc(Cl)cc2)[nH][nH]1	-153	94*	0	0	-3	2	1.9*
C[C@@H]1CN([C@@H](C)CO)C(=O)c2cc(N(C)C)ccc2O[C@H]1CN(C)CC1CCCCC1	x	x	x	0	x	x	x
CC(=O)N(CCC(Cc1ccccc1)c1ccc2c(c1)OCO2)Cc1ccccc1F (centres undefined)	-5	36*	2	1	0	35	>38
Cn1c(=O)c([N+](=O)[O-])c(NCCCn2ccnc2)c2ccccc21	8	-4	-2	x	-2	-1	x
COc1ccc(S(=O)(=O)Nc2ccc3c(c2)CC(=O)N([C@H](C)CO)C[C@H](C)[C@H](CN(C)C(=O)NC2CCCCC2)O3)cc1	x	x	x	4	x	x	x
SMILES	Rv3671c protease	RecA intein inh	Mtb UGM inh	Mtb BioA inh	FadD28 FP inh	Yp Topo-I inh	GFP chromophore
C[C@@H]1CN([C@H](C)CO)C(=O)c2cccc(NC(=O)c3nc4ccccc4s3)c2O[C@@H]1CN(C)C(=O)NC1CCCCC1	x	x	x	1	x	x	x
CC(Oc1cc2oc(=O)c3c(c2cc1Cl)CCCC3)C(=O)NCc1cccnc1 (centres undefined)	3	-2	2	9	-3	2	x
Cc1noc(C)c1S(=O)(=O)Nc1ccc2c(c1)C(=O)N([C@@H](C)CO)C[C@H](C)[C@@H](CN(C)S(=O)(=O)c1ccccc1)OCCCC[C@H](C)O2	x	x	x	1	x	x	x
COc1ccc(NC(=O)Nc2ccc3c(c2)[C@@H]2C[C@@H](CC(=O)NCC4CC4)O[C@@H](CO)[C@@H]2O3)cc1	x	x	x	-1	x	x	x
CCc1nnc(NC(=O)c2nc(S(=O)(=O)Cc3ccccc3)ncc2Cl)s1	-3	66*	-1	-1	-3	4	37*
Brc1ccc(CNc2ccc3ncccc3c2)cc1	x	39*	1	-2	-1	-10	>38
CCOc1ccc(Cl)cc1C(c1c(C)[nH][nH]c1=O)c1c(C)[nH][nH]c1=O	x	97*	0	0	-2	-12	0.92*
CCn1c(COc2cccc3ccccc23)nnc1SCC(N)=O	-3	3	0	x	-3	13	>38
Cc1[nH]n(-c2ccccc2)c(=O)c1/C=N\NC(=O)C1COc2ccccc2O1 (centres undefined)	-2	38*	3	x	1	-3	>38
C/C(=N\NC(=O)CC#N)c1cc2ccccc2oc1=O	-8	86*	-4	x	-1	0	13*
CO[C@H]1CN(C)C(=O)c2cc(NC(=O)Nc3ccccc3F)ccc2OC[C@@H](C)N(Cc2ccccc2C(=O)O)C[C@@H]1C	x	x	x	3	x	x	x
CC(=O)N(C)C[C@@H]1Oc2ncc(-c3cccc(F)c3)cc2C(=O)N([C@@H](C)CO)C[C@@H]1C	x	x	x	0	x	x	x
CCN(CC)c1ccc(/C=C2\C(=O)N(c3nnc(C)c(=O)[nH]3)N=C2C)cc1	-7	81*	2	1	-3	0	9.5*
O=c1[nH]c2ccc(Cl)cc2c(-c2ccccc2)c1SC(=S)N1CCCCC1	-8	40*	1	x	-11	18	>38
C[C@H](CO)N1C[C@H](C)[C@H](CN(C)C(=O)C2CCCCC2)Oc2cc(C#C[C@@H](C)O)ccc2S1(=O)=O	x	x	x	9	x	x	x
CC1=NN(c2ccc(C)cc2C)C(=O)C1C(c1ccccc1)C1C(=O)N(c2ccc(C)cc2C)N=C1C (centres undefined)	-37	90*	2	1	-2	3	1.1*
CCNC(=O)c1ccc(CSc2ccc(Cl)cc2)cc1	-1	-3	-1	2	-2	5	x
COc1ccc(NC(=O)Nc2ccc3c(c2)C(=O)N([C@@H](C)CO)C[C@H](C)[C@H](CN(C)C(=O)Nc2ccc(OC)cc2)O3)cc1	x	x	x	-2	x	x	x
CC(=O)OCCN(C)c1cc(SC(C)C)c2nonc2c1[N+](=O)[O-]	14	34*	0	x	0	2	>38

Assay outcomes from PubChem BioAssay.
